Unmarked numbers belong to inactive results. Records with an inconclusive call do not appear. Where a call stands in place of a potency, no number is given. The source made the active and inactive calls. Unless noted, the call rests on the fitted dose curve.
Legend:
[1] = Nuclear factor erythroid 2-related factor 2/antioxidant responsive element (Nrf2/ARE) small molecule agonists: qHTS cell viability counter screen in human keratinocytes (AID 1919968; active means well fitted curve in the direction sought with a large enough effect in the repeat runs; an effect the other way counts as inactive or inconclusive; further: nearly all actives have a fitted effect of over 55% in size)
Procedure, shortened: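 Parallel cytotoxicity read: KeratinoSens HaCaT cells, compound treatment 23 h, viability by CellTiter-Fluor fluorescence 1 h post-reagent.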

[2] = Nuclear factor erythroid 2-related factor 2/antioxidant responsive element (Nrf2/ARE) small molecule agonists: luciferase reporter gene qHTS assay in human keratinocytes (AID 1919969); further: nearly all actives have a fitted effect of over 35% in size; further: potency means the concentration at half of the fitted maximal effect
[3] = target: Gonadotropin-releasing hormone receptor (Homo sapiens) (UniProt P30968); assay: Human gonadotropin-releasing hormone receptor (GnRHR) small molecule agonists, calcium flux assay in GnRHR-HEK293 cells (AID 1920063); further: nearly all actives have a fitted effect of over 35% in size
Procedure, shortened: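 Calcium flux, agonist mode, human GnRHR stably integrated in HEK293; dye 1 h at 37 C before compound; Ex/Em=480/540 kinetic read, 3 min; 15 concentrations, triplicate.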

[4] = target: KiSS-1 receptor (Homo sapiens) (UniProt Q969F8); assay: Human kisspeptin (KISS1R) small molecule agonists, calcium flux assay in KISS1R-HEK293 cells (AID 1920064; active means well fitted curve in the direction sought with a large enough effect in the repeat runs; an effect the other way counts as inactive or inconclusive)
Procedure, shortened: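 Triplicate 15-concentration series were applied to dye-loaded human KISS1R HEK293 cells, and agonist-evoked calcium fluorescence was captured for 3 min.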

[5] = G protein-coupled receptor (GPCR) small molecule agonists, calcium flux assay: HEK293 wild type cell line counter screen (AID 1920065)
Procedure, shortened: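 Non-specific calcium responders were flagged by adding DMSO-dissolved compounds to dye-loaded cells and reading 480/540 nm fluorescence each second for 3 min; ATP served as positive control.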

[6] = p53 small molecule agonists, cell-based qHTS assay with human liver microsomes (AID 1963577);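 further: p53 response element beta-lactamase reporter cells with liver microsomes plus NADPH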
Procedure, shortened: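 In this qHTS, p53 response-element beta-lactamase cells receive test compound together with a microsome/NADPH activating system (0.5 mg/mL final each) and are incubated 16 h at 37 C before LiveBLAzer fluorescence detection.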

[7] = p53 small molecule agonists, cell-based qHTS assay with rat liver microsomes (AID 1963578)
Procedure, shortened: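 Agonist mode in p53RE-bla reporter cells, with compounds co-incubated 16 h at 37 C alongside 0.5 mg/mL rat liver microsomes and 0.5 mg/mL NADPH (final), followed by a 2 h LiveBLAzer detection step.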

[8] = p53 small molecule agonists, cell-based qHTS assay with human liver microsomes: qHTS cell viability counter screen (AID 1963579); further: nearly all actives have a fitted effect of over 45% in size
Procedure, shortened: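 Metabolically activated exposure: compounds, human liver microsomes and NADPH (0.5 mg/mL final apiece) were added to p53RE-bla cells seeded 5 h earlier, left 16 h at 37 C, and then assessed for viability by CellTiter-Glo luminescence.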

[9] = p53 small molecule agonists, cell-based qHTS assay with rat liver microsomes: qHTS cell viability counter screen (AID 1963580); further: nearly all actives have a fitted effect of over 45% in size
Procedure, shortened: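 Counter screen for cytotoxicity under metabolic activation: rat liver microsomes and NADPH, 0.5 mg/mL final each, added with compounds to p53RE-bla HCT-116 cells; 16 h at 37 C, then ATP luminescence read.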

[10] = p53 small molecule agonists, cell-based qHTS assay: qHTS cell viability counter screen (AID 1963581); further: nearly all actives have a fitted effect of over 45% in size
Procedure, shortened: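 Multiplexed with the reporter read, a CellTiter-Glo step (30 min, room temperature) gauges ATP-based viability of HCT-116 p53RE-bla cells after 16 h compound incubation at 37 C.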

[11] = p53 small molecule agonists, cell-based qHTS assay (AID 1963582; active means well fitted activation curve with a large enough effect in the signal ratio in the repeat runs, not every such curve was filed as active; the % refers to the signal ratio)
Procedure, shortened: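 Beta-lactamase reporter cells (p53RE-bla) treated with compounds for 16 h at 37 C; FRET substrate, 2 h, room temperature; fluorescence intensity.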

[12] = target: 5-hydroxytryptamine receptor 2A (Homo sapiens) (UniProt P28223); assay: 5-hydroxytryptamine receptor 2A (HTR2A) small molecule antagonists, cell-based qHTS assay (AID 1963586); further: nearly all actives have a fitted effect of over 45% in size; further: potency means the concentration at half of the fitted maximal effect
Procedure, shortened: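 CHO cells stably expressing human HTR2A were plated for 18 h at 37 C, then loaded with calcium dye for 1 h. Compounds were preincubated 5 min at room temperature before DOI (4 nM solution) was added. Kinetic fluorescence was read for 3 min.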

[13] = target: 5-hydroxytryptamine receptor 2A (Homo sapiens) (UniProt P28223); assay: 5-hydroxytryptamine receptor 2A (HTR2A) small molecule agonists, cell-based qHTS assay (AID 1963587); further: nearly all actives have a fitted effect of over 30% in size
Procedure, shortened: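 HTR2A-CHO cells, plated 18 h at 37 C/5% CO2, dye-loaded 1 h at 37 C; compounds in DMSO added by pin tool (agonist mode). Intracellular calcium flux read as kinetic fluorescence on FDSS over 2 min at 1 s intervals.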

[14] = target: Muscarinic acetylcholine receptor M1 (Homo sapiens) (UniProt P11229); assay: Cholinergic receptor muscarinic 1 (CHRM1) small molecule antagonists, cell-based qHTS assay (AID 1963588); further: nearly all actives have a fitted effect of over 40% in size
Procedure, shortened: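 Compounds were tested at 15 concentrations in three independent runs. Dye-loaded CHRM1-CHO cells were exposed 5 min at room temperature before stimulation by acetylcholine added at 50nM. Intracellular calcium was read kinetically on FDSS for 3 min.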

[15] = target: Muscarinic acetylcholine receptor M1 (Homo sapiens) (UniProt P11229); assay: Cholinergic receptor muscarinic 1 (CHRM1) small molecule agonists, cell-based qHTS assay (AID 1963589); further: nearly all actives have a fitted effect of over 35% in size
Procedure, shortened: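 qHTS, 15-point titration, 3 independent runs: compounds pin-transferred onto dye-loaded CHRM1-CHO cells (human M1), calcium fluorescence followed every second to detect agonism.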

[16] = cAMP Responsive Elements (CRE) small molecule antagonists, cell-based qHTS assay (AID 1963591; active means well fitted inhibition curve with a large enough effect in the signal ratio in the repeat runs, not every such curve was filed as active; the % refers to the signal ratio)
Procedure, shortened: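 Fluorescence intensity from cleaved LiveBLAzer B/G substrate (2 h, room temperature) quantified CRE-bla activity in HEK 293T cells exposed 3 h to compound with 0.25 uM final NKH477.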

[17] = target: Beta-2 adrenergic receptor (Homo sapiens) (UniProt P07550); assay: Adrenergic beta2 receptor (ADRB2) small molecule antagonists, cell-based qHTS assay (AID 1963592); further: series mostly up to about 92 µM; nearly all actives have a fitted effect of over 50% in size
Procedure, shortened: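 Assay format: CHO-ADRB2 cells, 18-20hr seeding at 37C/5% CO2, then compound plus 1nM isoproterenol agonist mix for 0.5hr RT. Homogeneous time-resolved fluorescence cAMP detection after 1hr, expressed as 665/615 nm ratio.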

[18] = target: D(2) dopamine receptor (Homo sapiens) (UniProt P14416); assay: Dopamine D2 receptor (DRD2) small molecule agonists, cell-based qHTS assay (AID 1963594); further: nearly all actives have a fitted effect of over 35% in size
Procedure, shortened: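 HEK293 cells stably expressing DRD2 were cultured 24 h at 37 C, then given Ro20-1724 (0.1 mM final) and compounds for 10 min at room temperature. NKH477 (200nM) was then added for 30 min. cAMP was read by HTRF.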

[19] = target: D(2) dopamine receptor (Homo sapiens) (UniProt P14416); assay: Dopamine D2 receptor (DRD2) small molecule antagonists, cell-based qHTS assay (AID 1963595; active means well fitted inhibition curve with a large enough effect in the signal ratio in the repeat runs, with a control signal flat; the % refers to the signal ratio)
Procedure, shortened: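 Readout: HTRF cAMP, cAMP-d2 competing with cellular cAMP for anti-cAMP cryptate, read after 1 h. Cells: DRD2-HEK293. Conditions: 0.1 mM Ro20-1724, 12 nM quinpirole, 200 nM NKH477, 30 min RT.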

[20] = cAMP Responsive Elements (CRE) small molecule agonists, cell-based qHTS assay (AID 1963590)
Procedure, shortened: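 Quantitative HTS for CRE agonists: HEK 293T CRE-bla cells, overnight plating, 3 h compound incubation at 37 C/5% CO2, then 2 h room-temperature LiveBLAzer B/G FRET substrate loading.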

Chain of 5-hydroxytryptamine receptor 2A (Homo sapiens) (P28223 whole entry, looked up): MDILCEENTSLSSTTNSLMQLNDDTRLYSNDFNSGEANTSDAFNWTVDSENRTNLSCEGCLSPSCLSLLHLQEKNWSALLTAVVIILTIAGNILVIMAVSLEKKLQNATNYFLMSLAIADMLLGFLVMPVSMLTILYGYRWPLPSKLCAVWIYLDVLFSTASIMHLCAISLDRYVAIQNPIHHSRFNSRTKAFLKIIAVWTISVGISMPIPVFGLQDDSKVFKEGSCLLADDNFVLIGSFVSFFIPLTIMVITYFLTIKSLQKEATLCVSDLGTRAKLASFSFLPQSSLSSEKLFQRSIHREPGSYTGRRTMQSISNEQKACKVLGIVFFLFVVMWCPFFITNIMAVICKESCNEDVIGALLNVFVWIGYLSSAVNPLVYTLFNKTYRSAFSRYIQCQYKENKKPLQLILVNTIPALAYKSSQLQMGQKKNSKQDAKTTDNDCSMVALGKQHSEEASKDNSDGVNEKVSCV
Chain of Gonadotropin-releasing hormone receptor (Homo sapiens) (P30968 whole entry, looked up): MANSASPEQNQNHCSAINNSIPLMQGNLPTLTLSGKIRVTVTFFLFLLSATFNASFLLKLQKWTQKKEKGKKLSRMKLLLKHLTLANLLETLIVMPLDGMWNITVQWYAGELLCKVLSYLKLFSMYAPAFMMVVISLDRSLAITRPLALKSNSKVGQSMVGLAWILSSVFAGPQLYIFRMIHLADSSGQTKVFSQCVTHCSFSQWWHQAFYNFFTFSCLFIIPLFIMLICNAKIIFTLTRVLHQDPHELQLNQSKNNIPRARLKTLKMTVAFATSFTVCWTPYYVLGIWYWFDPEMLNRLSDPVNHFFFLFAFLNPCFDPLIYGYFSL
Chain of Beta-2 adrenergic receptor (Homo sapiens) (P07550 whole entry, looked up): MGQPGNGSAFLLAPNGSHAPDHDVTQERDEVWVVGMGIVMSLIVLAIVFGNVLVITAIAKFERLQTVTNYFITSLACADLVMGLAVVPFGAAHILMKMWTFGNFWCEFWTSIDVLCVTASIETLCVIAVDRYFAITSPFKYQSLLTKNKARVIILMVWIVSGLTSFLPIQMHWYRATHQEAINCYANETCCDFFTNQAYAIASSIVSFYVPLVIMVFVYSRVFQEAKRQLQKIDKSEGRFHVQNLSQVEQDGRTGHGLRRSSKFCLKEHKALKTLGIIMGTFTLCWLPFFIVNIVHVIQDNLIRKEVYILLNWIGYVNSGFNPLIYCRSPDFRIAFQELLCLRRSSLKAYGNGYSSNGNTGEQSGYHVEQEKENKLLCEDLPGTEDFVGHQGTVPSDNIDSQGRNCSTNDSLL
Chain of KiSS-1 receptor (Homo sapiens) (Q969F8 whole entry, looked up): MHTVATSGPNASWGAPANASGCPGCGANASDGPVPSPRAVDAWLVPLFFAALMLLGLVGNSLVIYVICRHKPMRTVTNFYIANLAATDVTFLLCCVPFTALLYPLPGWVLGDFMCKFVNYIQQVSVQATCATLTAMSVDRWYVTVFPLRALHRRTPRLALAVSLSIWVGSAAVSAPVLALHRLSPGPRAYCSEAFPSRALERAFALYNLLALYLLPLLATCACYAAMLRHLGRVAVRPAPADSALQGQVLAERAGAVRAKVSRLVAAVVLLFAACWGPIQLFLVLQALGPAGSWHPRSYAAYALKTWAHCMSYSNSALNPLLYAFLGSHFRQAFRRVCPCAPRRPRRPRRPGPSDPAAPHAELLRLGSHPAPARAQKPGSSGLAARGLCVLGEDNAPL
Chain of Muscarinic acetylcholine receptor M1 (Homo sapiens) (P11229 whole entry, looked up): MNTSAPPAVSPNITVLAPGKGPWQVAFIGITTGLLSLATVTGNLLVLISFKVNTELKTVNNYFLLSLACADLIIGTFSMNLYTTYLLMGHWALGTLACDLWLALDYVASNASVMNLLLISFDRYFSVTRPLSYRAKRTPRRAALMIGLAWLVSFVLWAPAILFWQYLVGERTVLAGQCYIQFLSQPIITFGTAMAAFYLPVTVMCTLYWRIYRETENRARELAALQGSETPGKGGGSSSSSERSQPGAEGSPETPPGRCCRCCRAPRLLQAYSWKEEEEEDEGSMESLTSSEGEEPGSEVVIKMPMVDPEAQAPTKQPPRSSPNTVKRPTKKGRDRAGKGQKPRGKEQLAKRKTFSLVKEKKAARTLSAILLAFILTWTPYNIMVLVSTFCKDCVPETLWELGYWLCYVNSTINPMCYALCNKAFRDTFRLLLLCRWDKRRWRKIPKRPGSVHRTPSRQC
Chain of D(2) dopamine receptor (Homo sapiens) (P14416 whole entry, looked up): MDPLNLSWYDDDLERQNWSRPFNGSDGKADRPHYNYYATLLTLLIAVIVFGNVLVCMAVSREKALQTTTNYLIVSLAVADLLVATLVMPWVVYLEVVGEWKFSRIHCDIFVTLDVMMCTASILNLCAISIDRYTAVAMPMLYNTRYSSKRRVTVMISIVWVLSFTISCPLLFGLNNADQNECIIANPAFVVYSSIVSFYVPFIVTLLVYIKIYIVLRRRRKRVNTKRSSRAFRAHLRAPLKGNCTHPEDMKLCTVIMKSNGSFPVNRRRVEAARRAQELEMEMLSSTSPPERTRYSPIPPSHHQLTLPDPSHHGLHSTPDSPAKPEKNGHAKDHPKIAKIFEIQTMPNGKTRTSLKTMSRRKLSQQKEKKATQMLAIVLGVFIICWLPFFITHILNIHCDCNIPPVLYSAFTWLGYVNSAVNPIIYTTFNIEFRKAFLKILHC

SMILES	Potency [1]	Potency [2]	Potency [3]	outcome [4]	outcome [5]	Potency [6]	Potency [7]	Potency [8]	Potency [9]	Potency [10]	Potency [11]	Potency [12]	Potency [13]	Potency [14]	Potency [15]	Potency [16]	Potency [17]	Potency [18]	Potency [19]	Potency [20]
C=CC1CC2C=CC1C2 (stereo not drawn)	inactive	inactive	inactive	inactive	inactive	inactive	inactive	inactive	inactive	inactive	inactive	inactive	inactive	inactive	inactive	inactive	inactive	inactive	inactive	
Cc1ccc(S)cc1	inactive	24.3 µM (active)	inactive	inactive	inactive	inactive	inactive	inactive	inactive	inactive	inactive	42.1 µM (active)	inactive	inactive	inactive		inactive	inactive	inactive	
O=C(C1CCCCC1)N1CC(=O)N2CCCc3ccccc3C2C1 (stereo not drawn)	inactive	inactive	inactive	inactive	inactive	inactive	inactive	inactive	inactive	inactive	inactive	inactive	inactive	inactive	inactive		inactive	inactive	inactive	
Cc1cc(=O)oc2cc(O)cc(O)c12	inactive	inactive	inactive	inactive	inactive	inactive	inactive	inactive	inactive	inactive	inactive	inactive	inactive	inactive	inactive		inactive	inactive	inactive	
CCC(CO)(CO)[N+](=O)[O-]	inactive	inactive	inactive	inactive	inactive	inactive	inactive	inactive	inactive	inactive	inactive	inactive	inactive	inactive		inactive	inactive	inactive		inactive
CO[C@@H]1COCC[C@@H]1N[C@@H]1CC[C@@](C(=O)N2CCc3ncc(C(F)(F)F)cc3C2)(C(C)C)C1	inactive	inactive	inactive	inactive	inactive	inactive	inactive	inactive	inactive	inactive	inactive	inactive	inactive		inactive	inactive	inactive	inactive	inactive	inactive
O=C(OCC(O)CO)c1ccccc1Nc1ccnc2c(C(F)(F)F)cccc12 (stereo not drawn)	inactive	inactive	inactive	inactive	inactive	inactive	inactive	inactive	inactive	inactive	inactive	inactive	inactive	inactive	inactive		inactive	inactive	inactive	
